In publication PMC12136788:
Where a chain is given by its changes, count along the chain named. In all, about 24,000 sequences were measured (“enrichment r”: median about 0.99, highest 2% from about 3.7 on). The sample as a whole holds a higher share of the highest values than the screen did.

T1: UNK ZnF1-3 (human, UniProt Q9C0B0 31-174)
T1 sequence: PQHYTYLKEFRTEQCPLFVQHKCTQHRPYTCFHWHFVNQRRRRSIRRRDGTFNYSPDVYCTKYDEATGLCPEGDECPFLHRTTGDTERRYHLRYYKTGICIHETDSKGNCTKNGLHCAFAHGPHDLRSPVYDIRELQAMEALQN

B1: chr3:35977374:35977375:+_ENSMUSG00000027710_ENSMUST00000011492|mus_hu|motif|central (ssRNA)
RNA: GGGAGUUCUACAGUCCGACGAUCCACAGGUAUCUUGGUGUUUUCAAAAUGGACUUCACAAGUGUUGGAGCCCCGAAUGCCGGAUUUAUCUUCGGGUUUCCCAUUAGUGACUCCACCAAAGUCUCUUUCUACUAUGAAUGCUGUCAACAGAGGAUUGAGCAUCA
B2: chr2:24917620:24917621:+_ENSMUSG00000006476_ENSMUST00000102931|mus_mus|motif|central (ssRNA)
RNA: GGGAGUUCUACAGUCCGACGAUCAGUAAUGCUGCUUCCCUUCAAAUUGUUUCAGGGGUGUAAAAAAAUUGCACUUAUUUCGGUGAACCCCAUGGAGGGGAUCCCCAAUGCUGCUGCCUCCAGGCGAGGCAUGACAGGUCAAUGCAACAGAGGAUUGAGCAUCA
B3: chr5:10264850:10264851:+_ENSG00000150753_ENST00000503026|hu_hu|FALSE|FALSE (ssRNA)
RNA: GGGAGUUCUACAGUCCGACGAUCUUCUCAAUGUCUUCAUUCUUCAGAUUCUCCAGGCUUACGAAUGUCAUCAAUCUUCAAAAUCAUUCUAACCAUUUGUGUUGCAAGAGAUAUCUGUUGCUUUUUGCCAAUCAAGGUUUCUAUCAACAGAGGAUUGAGCAUCA
B4: chr2:166767530:166767531:+_ENSMUSG00000002718_ENSMUST00000002790|mus_mus|FALSE|FALSE (ssRNA)
RNA: GGGAGUUCUACAGUCCGACGAUCAAAUAUUUCUUGUAAUGCUAGUGCCCCAUACUUAAUGCAAUAUAAGUUAAUAAACACUAAGAAACUCUUGAUAAACUUGGUGGUCUUGGAGUUUUGCAGUCUCUGGAAUAGUAGAAUGAACAACAGAGGAUUGAGCAUCA
B5: chr4:34514055:34514056:+_ENSMUSG00000028291_ENSMUST00000084299|mus_mus|FALSE|FALSE (ssRNA)
RNA: GGGAGUUCUACAGUCCGACGAUCCUGGGGAGGAGGUGCAGCAAUAAACAUUUGUUAAAAAGACUGAUAGAAUAAAUAAAACUACCAAAAAAUAAUAAAGAAAAUCAUAUAAACCCAUUCUGAAACCCCAAGAAAAGUCCUGAACAACAGAGGAUUGAGCAUCA
B6: 85396044_85398007_762_3pUTR_ENSMUSG00000021549_ENSMUST00000109552|mouse|control|control (ssRNA)
RNA: GGGAGUUCUACAGUCCGACGAUCCACCAAUGUAGUAAUCACCACACAUAGCAAUAAUCCUAAAAUGAUUGACAACAUUUGUCUGACUAAGGAAUGAAAGUACAAAGGACCCCGGCCUCCGAUCACUCUCUCUUAUAAGAUAGCCAACAGAGGAUUGAGCAUCA
B7: chr4:34514055:34514056:+_ENSMUSG00000028291_ENSMUST00000084299|mus_mus|motif|central (ssRNA)
RNA: B5 RNA with U82G, A83G
B8: chr12:75046761:75046762:+_ENSMUSG00000021109_ENSMUST00000021530|mus_mus|FALSE|FALSE (ssRNA)
RNA: GGGAGUUCUACAGUCCGACGAUCAUAUAGAAAAUAUAAAUAGACUGCUGAGCCACCAGUGUCCAAAAAUAACCAACAGAAACAAAAACCCAACAAACAACAACAACUGAACAAAAACAUUAACAAUCAAAAGGAAUGAGAUUACAACAGAGGAUUGAGCAUCA
B9: chr6:13786029:13786030:-_ENSMUSG00000048216_ENSMUST00000115492|mus_mus|FALSE|FALSE (ssRNA)
RNA: GGGAGUUCUACAGUCCGACGAUCAAAAACUCUCCAAUAGCAGGCCACCAGGUAGGGACCCCACAAGGUUAGGAAGAGGAAAGUCAUUAUAUAAAACAUUCUGCUGAUUCUUUUCUCCAUUUUGAACUCAUCCAAGACCAAUAGCAACAGAGGAUUGAGCAUCA

These binders were tested against T1, UNK ZnF1-3 (assay: nsRBNS (natural sequence RNA bind-n-seq); RBNS binding buffer (assumed for nsRBNS): 25 mM Tris pH 7.5, 150 mM KCl, 3 mM MgCl2, 0.01% Triton X-100, 500 ug/ml BSA, 20 U/ml SUPERase-In, 4 C; UNK is unkempt and MSI1 is Musashi-1; names of the RNAs are library labels; protein concentration not given here; high values mean tight binding).

Binder	binding signal
B1	0.637 enrichment R
B2	1.02 enrichment R
B3	0.579 enrichment R
B4	1.05 enrichment R
B5	8.55 enrichment R
B6	0.49 enrichment R
B7	15.2 enrichment R
B8	3.57 enrichment R
B9	1.71 enrichment R
